Structures are written as SMILES. Results filed as inconclusive are left out. Calls of active or inactive are those of the source. Calls come from the whole dose curve; as a rule, active = well fitted activation curve with a large enough effect; inconclusive = small, poorly fitted or top-dose-only effect; inactive = no such curve, though single readings can be large or run the other way.
Potency is the fitted concentration of half-maximal effect.

The experiment in a line: qHTS assay for re-activators of p53 using a Luc reporter: Hit Validation. For activation: 0% is about no effect. Note: nearly all actives have a fitted effect of over 75% in size. The settings on record: p53-responsive luciferase reporter cells, luminescence, H1299 line expressing heat-sensitive Ala138Val p53; series mostly up to 46.1 µM. From the text: The p53 tumor suppressor plays a key role in suppression of tumorigenesis and in human carcinogenesis. It is frequently found inactivated in human cancers, mainly by point mutation. These point mutations are found in a wide variety of human cancers and a majority of them affect the DNA binding domain of the protein. The point mutations either alter native p53 conformation or abolish DNA contact. Additionally, cancer cells with p53 mutations are more resistant to chemo-radiation therapies.
In order to find activators to reactivate this important protein, a cell-based screen for p53-dependent luciferase-reporter expression was developed. A p53-null H1299 lung cancer cell line was stably co-transfected with a temperature sensitive p53 mutant, p53-A138V, and a p53-responsive BP100-luciferase reporter. This cell model has previously been characterized in a gene chip profiling experiment for p53 activation. By lowering the culture temperature from 37 deg C (mutant p53 conformation) to 32 deg C (w.t. p53 conformation), a 30-60 fold increase in activation of luciferase activity is observed. At assay temperate, 37 deg C, basal reporter expression is very low and after the addition of detection reagent, a luminescent read-out is carried out. This is the hit validation assay, confirming the hits identified from the primary screen.
NIH Chemical Genomics Center [NCGC]
NIH Molecular Libraries Probe Production Centers Network [MLPCN]
Assay Provider (PI): Yi Sung, University of Michigan at Ann Arbor
5ul of 1000 cells per well are dispensed in all wells except column 4, into white solid-bottom TC-treated Kalypsys plates. The cells are kept in Opti-MEM and supplemented with 10% FBS and dispensed using a Multidrop (Thermo). Then using the Kalypsys pin-tool, 23nl of compounds are pinned. The compounds are starting concentration at 10mM, with 1:5 dilution, 4 points, and the control compound nocodazole is pinned in column 1 at 25mM, 1:3 dilution, in duplicate, 25mM nocodazole is pinned in column 2. Please note, all concentrations are working concentrations. 5ul of 1pM purified luciferase enzyme is dispensed using the Kalypsys dispenser in column 4. Plates are incubated for 24 hrs at 37 deg C, 5% CO2, and 95% humidity. Then 4ul of the detection reagent Amplite (ABD Bioquest) is added using the Kalypsys dispenser. Plates are incubated for 10 min at ambient room temperature and are then read on the ViewLux (Perkin Elmer) using a clear filter for a luminescent read-out.
(In general: qHTS replaces the single test concentration by a dilution series.)
In the case of `c1cnc2c(OCc3nc4ccccc4[nH]3)cccc2c1`, the Potency was 6510 nM (active).
On the same count and under the same terms, then `C=Cc1ccc(Cn2c(=O)n(CCCOC)c(=O)c3sccc32)cc1`, with “inactive”.
On the same count and under the same terms, then `Clc1ccc(-c2nnc(SCc3ccon3)o2)c(Cl)c1`, with 366 nM (active); and `C/C(=C\C(=O)c1ccccc1)Nc1ccc2c(c1)OCO2`, with 2910 nM (active).
Same read-out and setting: then `Cc1ccc(-c2nnc(N(C)C(=O)C3CCCO3)s2)cn1` (stereo not given), with “inactive”.
As to `O=C(N/N=C\c1cccc(Cl)c1)c1n[nH]c2c1CCCC2`, the Potency is 4110 nM (active).
`CC1CCC(NC(=O)C2CCN(C(=O)Nc3ccccc3)CC2)CC1` (stereo not given): the Potency result is “inactive”.
Same read-out and setting: with `Cc1ccc(C(=O)CC(Nc2ccc(F)cc2)c2ccccc2)cc1` (stereo not given) the entry was “inactive”.
With `Oc1c(CN2CCOCC2)cc(COCc2ccccc2)c2cccnc12`, the Potency result was “inactive”.
On the same count and under the same terms, with `Oc1ccccc1-c1cc(-c2ccccc2)n[nH]1` the figure was 3660 nM (active); with `Cn1ncc([N+](=O)[O-])c1C(=O)Nc1ccc(C2CCCCC2)cc1`, “inactive”.
On the same count and under the same terms, then `Nc1cccc(-c2nc3ccc(C(=O)c4ccccc4)cc3[nH]2)c1`, with 2060 nM (active); and `Clc1ccc(OCc2cc(-c3ccccc3)no2)c(Cl)c1`, with 1160 nM (active).
On the same count and under the same terms, with `COc1ccc2oc(C(=O)OCC(=O)NCCN3C(=O)CSC3=O)c(C)c2c1` the entry was “inactive”.
As for `OCCNc1nc(NCc2ccccc2)c2ccccc2n1`, the activation was -3.8% [at 9.22 µM] (inactive).
Turning to `Cc1ccc2nc(-c3ccc(NC(=O)COC(=O)c4ccc(Br)o4)cc3)sc2c1`, the Potency was 51.7 nM (active).
Same read-out and setting: then `COc1ccc2cc(C3(C)NC(=O)N(CC(=O)Nc4c(C)n(C)n(-c5ccccc5)c4=O)C3=O)ccc2c1` (stereo not given), with “inactive”; and `Clc1ccc(-c2cn3c(n2)-c2ccccc2C3)cc1Cl`, with 10300 nM (active); and `Cc1ccc(NC(=O)/C=C/c2ccco2)nc1`, with 2590 nM (active).
On the same count and under the same terms, with `Cc1cc(C(=O)COC(=O)c2cccc(O)c2)c(C)n1C1CC1` the figure was 130 nM (active).
The same measure, in the same setting: then `COc1ccc(-n2nc([N+](=O)[O-])c(=NCc3ccco3)n2O)cc1`, with “inactive”; and `N#CC(Cc1ccccc1)(Cc1ccccc1)C(=O)NN`, with “inactive”; and `O=C(COC(=O)c1cn(-c2ccccc2)nc1-c1ccc(F)cc1)Nc1ncc(Cl)cc1Cl`, with “inactive”.
On to `Cc1ccc2nc(NC(=O)c3ccc(Cl)s3)sc2c1`, for which the Potency was 731 nM (active).
Still for that read-out and setting: then `CNC(=S)N/N=C/c1cc(Br)cc(Br)c1O`, with “inactive”; and `O=C1c2cccc3cc([N+](=O)[O-])cc(c23)C(=O)N1CCN1CCCC1`, with “inactive”.
On the same count and under the same terms, then `C/C(=N/NC(=S)Nc1ccccc1)c1ccc2c(c1)OCO2`, with “inactive”.
On the same count and under the same terms, with `O=C(c1cccc(Br)c1)c1coc2ccc(O)cc12` the figure was 23100 nM (active); with `O=C(CC(Nc1ccc(F)cc1)C(=O)OCC(=O)c1cccs1)c1ccccc1` (stereo not given), “inactive”.
In the case of `Cc1cs/c(=N/C(=S)Nc2ccccc2)n1C`, the Potency is 1840 nM (active).
Same read-out and setting: then `C=CCNc1nc(-c2cc3ccccc3o2)cs1`, with 651 nM (active); and `Cc1ccc(NC(=O)/C=C/c2ccc([N+](=O)[O-])s2)c(C)c1`, with 2910 nM (active).
For the compound `Cc1ccc(S(=O)(=O)CNC(=O)c2ccccc2)cc1`, the Potency entry is “inactive”.
Same read-out and setting: then `COc1cccc(/C=N/Nc2ccc([N+](=O)[O-])cn2)c1O`, with 9200 nM (active); and `Cc1ncsc1C(=O)Nc1nc2c(s1)CCCC2`, with 1840 nM (active).
Still for that read-out and setting: then `CCSc1nnc(SCC(=O)NC2CCCCC2)s1`, with “inactive”; and `O=C(CSc1nnc(-c2ccc(O)cc2)o1)Nc1ccc2c(c1)OCCO2`, with 8200 nM (active).
Same read-out and setting: then `C(=C\c1nc(-c2ccccc2)no1)/c1ccccc1`, with 2310 nM (active); and `CCCCOC(=O)c1ccc(NC(=O)CSc2nncn2C)cc1`, with “inactive”; and `O=C(Nc1ccc2c(c1)CCC2)c1ccccc1F`, with 366 nM (active).

Source of the values: PubChem BioAssay AID624305 (National Center for Advancing Translational Sciences (NCATS), 2012).
